From PubChem BioAssay (EPA / NIEHS)
Activity calls are given as the source filed them. How the source made its calls: active means hit-call score of the fitted dose curve at least 0.9, where 1 is the maximum; inactive means score below 0.9.

Experiment: CCTE_Shafer_MEA_acute_per_network_burst_spike_number_mean: CCTE's Neural Acute Assay for Average Number of Spikes in a Network Burst, Shafer Lab (AID 2284019)
Experimental: CCTE_Shafer_MEA_acute assay is conducted using Axion Biosystems 48 well microelectrode array (MEA) plates and Maestro recording system. Each well of the MEA plate contains a grid of 16 microelectrodes embedded in the culture surface. Electrically active cells, such as neurons, can be cultured over the electrodes, and electrical activity in these cells can be recorded extracellularly. The spontaneous firing of neurons is captured from each electrode on a microsecond timescale providing both temporally and spatially precise data. […] The CCTE_Shafer_MEA_acute assay uses primary cultures of rat cortical neurons. As these cultures mature over time, neural networks develop functional activity and form cohesive networks in which electrical activity can be highly coordinated. Baseline 40-minute recordings are made on days post-plating 13 or 15, followed by a secondary 40-minute recording after chemical exposure.CCTE_Shafer_MEA_acute_per_network_burst_spike_number_mean is a component of the CCTE_Shafer_MEA_acute assay. It measures the average number of spikes (action potential firings) in a network burst (temporally-clustered group of spikes across multiple electrodes) as the total number of spikes in a network burst divided by the number of network bursts during a recording in a microelectrode array (MEA) using Axion Biosystems Maestro 768 channel amplifier with the AxIS adaptive spike detector. The recordings before and after chemical treatment are used to calculate a percent change in the mean number of spikes in a network burst in each well.Data from the assay component CCTE_Shafer_MEA_acute_per_network_burst_spike_number_mean was analyzed into 1 assay endpoint. This assay endpoint, CCTE_Shafer_MEA_acute_per_network_burst_spike_number_mean, was analyzed in the negative analysis fitting direction relative to DMSO as the negative control and baseline of activity. Using a type of functional reporter, gain or loss-of-signal activity can be used to understand electrical activity.
Spontaneous activity in the cortical cultures was recorded using an Axion Biosystems Maestro 768 channel amplifier and Axion Integrated Studios (AxIS) v1.8 (or later) software. The amplifier recorded from all channels simultaneously (gain = 1200 x; sampling rate = 12.5 kHz/channel): raw signals were filtered with a Butterworth band-pass filter (300-5000 Hz), which filters out slower local field potentials leaving only fast potentials, i.e., "spikes", arising from extracellular currents associated with action potentials (Pine 2006; Wheeler and Nam 2011). On-line spike detection of filtered signals was conducted with the AxIS adaptive spike detector, using a threshold of 8x the root mean squared (rms) noise on each channel. Any electrodes with rms noise levels greater than 5 uV were grounded (e.g., no data were recorded). Once grounded, an electrode was grounded for the duration of the experiment. All recordings were conducted at 37 C. Wells were deemed usable if on the day of the exposure >/= 10 electrodes were active (defined as >/= 5 spikes/min). On DIV 13 or 15, a minimum of three wells from one cortical culture preparation were treated with each compound (0.03-40 uM). Prior to recording baseline activity, each mwMEA plate was placed in the Maestro at 37 C and allowed to sit for 20 min while firing rates stabilized. Baseline activity (40 min) was recorded before the addition of each compound. An additional 40 min of spontaneous activity was recorded in the presence of each compound. Changes in network parameters relative to baseline were assessed following compound treatment.

AC50, active:
Nc1cc([N+](=O)[O-])ccc1O 0.0403 µM
CC(=O)[C@H]1CC[C@H]2[C@@H]3CC=C4C[C@@H](O)CC[C@]4(C)[C@H]3CC[C@]12C 15 µM
COc1cc(C=O)ccc1OC(=O)C(C)C 3.8 µM
Cc1cc(C2(c3cc(C)c(O)cc3C)OS(=O)(=O)c3ccccc32)c(C)cc1O 25.9 µM

outcome, inactive:
CC(=O)OCCC(C)CC(C)(C)C (stereo unspecified)
OC[C@H]1O[C@H](O[C@]2(CCl)O[C@H](CCl)[C@@H](O)[C@@H]2O)[C@H](O)[C@@H](O)[C@H]1Cl
CC(C)(COC(=O)c1ccccc1)COC(=O)c1ccccc1
CCCCCCCCC=O
C[C@H]1C[C@@H]2[C@H]([C@@H](O)C[C@@]3(C)[C@H]2CC[C@]3(O)C(=O)CO)[C@@]2(C)C=CC(=O)C=C12
NCCNCCN
CC[Si](OC(C)=O)(OC(C)=O)OC(C)=O
CN(C)C(=N)N=C(N)N
C=C[Si](OCC)(OCC)OCC
CCC(=O)OCc1ccccc1
OC1OC[C@@H](O)[C@H](O)[C@H]1O (stereo partly specified)
C=CCOC(=O)CCC1CCCCC1
